Whole data set: some 9,900 sequences, median “r (bound/input frequency ratio)” near 0.7, cut for the highest 2% near 6.5. The sample holds the highest values, similar sequences and a random draw of the others, so the mix is not that of the screen.
B1: ENSMUSG00000031028.158|Tub (ssRNA)
RNA: GGGAGUUCUACAGUCCGACGAUCGCUUCGAUAUCCGCAUGCUAUGCCAGCAUGCCAUGAUCAGUGAGGGCUGUGUGCCAUGCUUAGGGGGAUGGCGCAGGGUGAGGGGAGCAGAGGAUAUUUUAGGGCCACAAGAGCUCAGAGGUAGCGGACCUCUGUGUGGUUCACCAACAGCAAUGCUGAUCCCUGAGUAUAGGGCACAUGUCUCUUGGUUACCUCACUGGUUAAUGGCAGAGUUGAGAACCUCAAAUUCUUUUGUUCCUACUGUUGCCCAGAAACUAGACUCUCUGACCUGCUAGGGUCUCUCUUGCGGUCGCACUAGUGUGGAAUUCUCGGGUGUCAAGG
B2: ENSMUSG00000031028.505|Tub (ssRNA)
RNA: GGGAGUUCUACAGUCCGACGAUCGCUUCGAUAUCCGCAUGCUACUGGGAAGACAGGAGUCGGAAGCCAAGGUGUGUGGCAACAGUCUGGAAGAGAGCUUUUGGUAAUCAUACCGUCUUCAGUGACAAGGCAACAAUGCUGUAAAGUGGGUUUGUUUGGUUUUGUUUUUUCUUUCUCUUUUAUGGAAAUGGCAGGUCUAUUUGCCUCAAACGUUAUGUAGAAGUAGUUCUAAGUUUAACAAGCAAUAGAGAUGACUGCUUAGCUAGGAUCUGCAGGGAGCUCUGCUCUGCAAGCACAACACCUGCUCUUGCGGUCGCACUAGUGUGGAAUUCUCGGGUGUCAAGG
B3: ENSMUSG00000090935.538|Synj2bp|26:32 (ssRNA)
RNA: GGGAGUUCUACAGUCCGACGAUCGCUUCGAUAUCCGCAUGCUAAAUGGCAAGGAGGAUAAAACACUGUACACACAUGUAUUGUUGAUCUAAAUAAAAAAUAUCAUUGGUAGAAGUUUUACUUUGGUUGAUAAGGAUUCUGAUAACAUUUGGGUCUCCUUAGGAAAGAAACACUUAACUAAAACAUUUAAGUUUUAGGCAAAUACUGUAAUAUUUCACUCUUAGUUAUAUGAAAACUAAAUGAGAUGUUGAGAAUCUAUAUAGAUUAUUCAAAUUUUAUGUUUCUUAUAGACUGACUCAAAUAUCUCUUGCGGUCGCACUAGUGUGGAAUUCUCGGGUGUCAAGG
B4: ENSMUSG00000061578.246|Ksr2 (ssRNA)
RNA: GGGAGUUCUACAGUCCGACGAUCGCUUCGAUAUCCGCAUGCUACAGAACCUUCUCACCCCUUUGCAAAGCUCUUGCCGUCUGCACCCGGGACCCCGGGACCCACACAAGUUGUCCCCAUGUGAACAUCCUGCCUCUCCUGGUGACAUCUGUCUCUGGCUCAGCUUCUCUGCCUCUUACAGACAGUUUCCCUGUACAUUUGCUUAUGGCCCUGGGCUCCAGAGUCGCUGAAGACCACUCUCCACAGCAGCUGUAACCCCAUCUAACAAGCCCUGUUCUGGAUAUAUCUCUGUGGCCAGGGCUGGCUCUUGCGGUCGCACUAGUGUGGAAUUCUCGGGUGUCAAGG
B5: ENSMUSG00000061578.893|Ksr2 (ssRNA)
RNA: GGGAGUUCUACAGUCCGACGAUCGCUUCGAUAUCCGCAUGCUAGGCCAUCAGGGCCCCAUUCUGAGGUCCUGGGACACUACCCAAACCCUAGCACUCUCCCAGUGACUCUCCUAUGAGUACAUAUGCCAUCCUGCUUCCUUUGUGGCAAAACCCUGGGUCACCCAGAGACAGAUUUCCCAGAAUCCCUGGGCCACUUCUCAAUUCUACCCAUGACAGACAUGUCCCAUCCAUGAGCCCAGAUAGUCAAAGACUUCAGCACAAGGGUGUUUAGAGUAGGCAGUGUGGAAGUAUCAAUAAGGUUACUCUUGCGGUCGCACUAGUGUGGAAUUCUCGGGUGUCAAGG
B6: ENSMUSG00000061578.293|Ksr2 (ssRNA)
RNA: GGGAGUUCUACAGUCCGACGAUCGCUUCGAUAUCCGCAUGCUAUAAGCAUCUUAGAGUUUCUCUUUUCUCUUUAAUUGCAUCAGGACCCCUUUGGUCCAUGUACCCCGGUCUCUGUCACAUGCCUUUGUAUCUUGGAGGAAGUAAGAGAGGAGAGAGCCAGGGAGGGCUGAAGCUCUGGGACCCUGAAGUGUCCCCCGGGAACUGGGACUCACUCAUCUUCUCCUGUUUGUAGCUCAAUGACCCAGUGGGUCACAGUUCUAGGCGCUCCAAGGAAGCCAGGGGAGGGGGACUCCUCAGGAAGGCUCUUGCGGUCGCACUAGUGUGGAAUUCUCGGGUGUCAAGG
B7: ENSMUSG00000042529.251|Kcnj12 (ssRNA)
RNA: GGGAGUUCUACAGUCCGACGAUCGCUUCGAUAUCCGCAUGCUAAAUUUCUAAUCUAGGAGAUUCCCCUAGGACCCGCUGCAGAGGCAUGGGCUCCUCUGUGGUCCUGGCCAGACCUCUGCCCCCAAAUCUCACUGACUGUUCUAGCCUUGGCCUUGGGGCCUAAGGGUGCAUUCAGCCUGGGUGUGCUUACCUGCCACUCACCUCUCUAUCUAGUUGUCGAGUCUAGGGAAGGGCAGAGGGUGGGUCCUGGCCACUGGGUGCCACUGUGGGAGCCGGGGCACCUGUCAUUCUUUCUGAGUAGGCUCUUGCGGUCGCACUAGUGUGGAAUUCUCGGGUGUCAAGG
B8: ENSMUSG00000031028.344|Tub (ssRNA)
RNA: GGGAGUUCUACAGUCCGACGAUCGCUUCGAUAUCCGCAUGCUAGGUUGACAAGUUUAAGGUUGAACAGGCUGAUUUCUGGAAUCUCAUGAGUGGAGGGGACCCUGGUGGUUAAGAGCGGAACUGGAAGCACAAUGGAAAACUCUUGGACUCUGCUCUCUGCUUUACCACACACAAAAAAGAGGGUUCUUGGCUAUUUGAAUAUAAAGUUGGUAGCACCAGGAAAUAGGCUGAACUUUGUAGCCCACUGUGGAAAGGAGCAGCCUCAGCACAAACCCCUCUGUCGGGCCCUGAGUGACAAGACCCUCUUGCGGUCGCACUAGUGUGGAAUUCUCGGGUGUCAAGG
B9: ENSMUSG00000058297.294|Spock2 (ssRNA)
RNA: GGGAGUUCUACAGUCCGACGAUCGCUUCGAUAUCCGCAUGCUAAGAGAGAAUGAGAGAGAAUGAGAGAGAGAAUACCCGAGGGCCACCCUGAUGCCCAGGAAGAGUGAGGGCAGCCCCCUGUGUGGUGGAAGAGGCUGGGCAGCUAGCUACUGGGGACCUUGUGCUGAGGCUUCCAGGACAAAGCCCCAGUCUGGCUCUCCCCCAGCCUCUCAGGGGCACUGGCUGGUCACAUCCACUGAGUAUUGAUCGGUUGGACUUUAGGGAAGAGCCUCCUCCUUCCCAUUCCUUUCUGCCACCCUGGACUCUUGCGGUCGCACUAGUGUGGAAUUCUCGGGUGUCAAGG
B10: ENSMUSG00000058297.295|Spock2 (ssRNA)
RNA: GGGAGUUCUACAGUCCGACGAUCGCUUCGAUAUCCGCAUGCUAAAUGAGAGAGAAUGAGAGAGAGAAUACCCGAGGGCCACCCUGAUGCCCAGGAAGAGUGAGGGCAGCCCCCUGUGUGGUGGAAGAGGCUGGGCAGCUAGCUACUGGGGACCUUGUGCUGAGGCUUCCAGGACAAAGCCCCAGUCUGGCUCUCCCCCAGCCUCUCAGGGGCACUGGCUGGUCACAUCCACUGAGUAUUGAUCGGUUGGACUUUAGGGAAGAGCCUCCUCCUUCCCAUUCCUUUCUGCCACCCUGGAAUGGCCCUCUUGCGGUCGCACUAGUGUGGAAUUCUCGGGUGUCAAGG
B11: ENSMUSG00000058297.296|Spock2 (ssRNA)
RNA: GGGAGUUCUACAGUCCGACGAUCGCUUCGAUAUCCGCAUGCUAAGAGAAUGAGAGAGAGAAUACCCGAGGGCCACCCUGAUGCCCAGGAAGAGUGAGGGCAGCCCCCUGUGUGGUGGAAGAGGCUGGGCAGCUAGCUACUGGGGACCUUGUGCUGAGGCUUCCAGGACAAAGCCCCAGUCUGGCUCUCCCCCAGCCUCUCAGGGGCACUGGCUGGUCACAUCCACUGAGUAUUGAUCGGUUGGACUUUAGGGAAGAGCCUCCUCCUUCCCAUUCCUUUCUGCCACCCUGGAAUGGCCACCUUACUCUUGCGGUCGCACUAGUGUGGAAUUCUCGGGUGUCAAGG

The binders below were run against TDP-43 (Homo sapiens, UniProt Q13148 1-414) (assay: RNA Bind-n-Seq with designed 260-mer pool; 25 mM Tris-HCl, 150 mM KCl, 3 mM MgCl2, BSA (printed 500 mg/mL), 20 units/mL SUPERase IN; pH not stated; 500 nM RNA pool, 1 h, 4 C; TDP-43 5, 50, 500 nM; high values mean tight binding). Conditions: protein: recombinant; tags: SBP (GST cleaved off with PreScission; pGEX-GST-SBP).
Summary of the method: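 Recombinant SBP-tagged TDP-43 at 5, 50 or 500 nM was captured on streptavidin beads, then incubated 1 h at 4 °C with 500 nM of an in vitro-transcribed 260-nt 3′ UTR oligo pool in 25 mM Tris-HCl, 150 mM KCl, 3 mM MgCl2, BSA and SUPERase IN. Bound RNA was washed, eluted with biotin, reverse transcribed, PCR-amplified and sequenced. Binding is R, each oligo's mapped-read-normalized abundance in the bound sample divided by its abundance in input. Duplicates used two independent protein batches.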

Chain of TDP-43 (Q13148 whole entry): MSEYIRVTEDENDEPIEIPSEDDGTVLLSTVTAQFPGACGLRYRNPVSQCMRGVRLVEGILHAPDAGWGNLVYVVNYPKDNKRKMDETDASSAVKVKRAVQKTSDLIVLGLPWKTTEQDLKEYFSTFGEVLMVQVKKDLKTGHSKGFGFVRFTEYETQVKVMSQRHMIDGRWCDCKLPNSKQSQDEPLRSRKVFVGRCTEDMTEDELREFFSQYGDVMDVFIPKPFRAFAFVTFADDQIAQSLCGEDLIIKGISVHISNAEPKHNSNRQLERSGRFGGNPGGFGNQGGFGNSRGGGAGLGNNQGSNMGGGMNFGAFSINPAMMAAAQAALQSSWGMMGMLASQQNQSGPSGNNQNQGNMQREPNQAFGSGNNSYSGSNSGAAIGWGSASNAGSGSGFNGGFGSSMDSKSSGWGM

Row | Binder | binding signal
1 | B1 | 0.506 R (bound/input frequency ratio)
2 | B2 | 0.58 R (bound/input frequency ratio)
3 | B3 | 0.0361 R (bound/input frequency ratio)
4 | B4 | 0.544 R (bound/input frequency ratio)
5 | B5 | 0.438 R (bound/input frequency ratio)
6 | B6 | 0.535 R (bound/input frequency ratio)
7 | B7 | 0.996 R (bound/input frequency ratio)
8 | B8 | 0.993 R (bound/input frequency ratio)
9 | B9 | 2.14 R (bound/input frequency ratio)
10 | B10 | 3.63 R (bound/input frequency ratio)
11 | B11 | 9.19 R (bound/input frequency ratio)

Source: publication PMC12864922, “TDP-43 directly inhibits mRNA accumulation in neurites through modulation of mRNA stability”
